These results are taken from the supplement of paper PMC12494721.

Molecules are shown by their SMILES. Where a name gives a salt, the structure may show the parent alone. Values without a mark were called inactive.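 Rule for the calls: for the amine columns active = adjusted P below 0.05 in both replicates with a change the same way and a mean fold change under 0.8 or over 1.25; inactive = the rest.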

The experiment deals with Ruminococcus gnavus DSM 108212. The experiment is described as follows: fold change of Tryptamine concentration vs plate DMSO controls (fold change (ratio)); higher = more amine produced, active = hit call of the paper (significant change in both replicates, either direction). Conditions: 20 µM; incubation time: 27 h, anaerobic, 37 °C. The procedure, abridged: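 Anaerobic mGAM cultures of four gut bacterial strains were grown at 37 °C for 27 h in 80 µL wells, starting at OD 0.1 before 1:1 dilution. Compounds were at 20 µM final (sweeteners 50 µM). Whole cultures were extracted with cold acetonitrile/methanol containing 0.1% formic acid and centrifuged. Amines were quantified by LC–triple-quadrupole MS (dynamic MRM) against external calibration curves and drift-corrected within batch. Each value is the fold change versus plate DMSO controls, averaged over 2 biological replicates.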
On to `CCCC(C)(COC(N)=O)COC(=O)NC(C)C` (stereo not drawn) [Carisoprodol], for which the “fold change of Tryptamine concentration” value was 1.02.

Take `CCC1(c2cccc(O)c2)CCCCN(C)C1` (stereo not drawn) [Meptazinol hydrochloride]: the “fold change of Tryptamine concentration” value was 0.997.

For the compound `CC(C)(C)NCC(O)c1ccccc1Cl` (stereo not drawn) [Tulobuterol hydrochloride], the “fold change of Tryptamine concentration” value was 0.664.

Regarding `C[C@]12CCC(=O)C(O)=C1CC[C@@H]1[C@@H]2CC[C@]2(C)C(=O)CC[C@@H]12` [Formestane], the “fold change of Tryptamine concentration” value was 1.

As for `C=C(C)[C@@H]1[C@H]2OC(=O)[C@@H]1[C@]1(O)C[C@H]3O[C@]34C(=O)O[C@H]2[C@]14C` [Picrotoxinin], the “fold change of Tryptamine concentration” value was 1.02.

On to `CCOc1cc(Oc2ccc(C(F)(F)F)cc2Cl)ccc1[N+](=O)[O-]`, for which the “fold change of Tryptamine concentration” value is 1.04.

In the case of `O=C(O)C(F)(F)C(F)(F)C(F)(F)C(F)(F)C(F)(F)C(F)(F)C(F)(F)C(F)(F)C(F)(F)F` [PFDeA (Perfluorodecanoic acid)], the “fold change of Tryptamine concentration” value was 0.999.

For the compound `CC[C@@H](CO)NC(=O)[C@@H]1C=C2c3cccc4[nH]cc(c34)C[C@H]2N(C)C1` [Methylergometrine maleate], the “fold change of Tryptamine concentration” value was 1.02.

`O=C(O)C(F)(F)C(F)(F)C(F)(F)C(F)(F)C(F)(F)C(F)(F)C(F)(F)F` [PFOA (Perfluorooctanoic acid)]: the “fold change of Tryptamine concentration” value was 0.94.

With `COc1ccc2c(c1)[C@]13CCCC[C@@H]1[C@H](C2)N(C)CC3` [Dextromethorphan hydrobromide monohydrate], the “fold change of Tryptamine concentration” value is 0.998.

`CCOP(=S)(OCC)Oc1cc(C)nc(C(C)C)n1`: the “fold change of Tryptamine concentration” value is 0.997.

Turning to `CC(=O)NC1CCSC1=O` (stereo not drawn) [Citiolone], the “fold change of Tryptamine concentration” value is 1.17.

On to `CCCCN(CCCC)N=O` [DBNA (N-nitrosodibutylamine)], for which the “fold change of Tryptamine concentration” value was 1.01.

In the case of `CC[C@H](C)[C@H]1O[C@]2(C=C[C@@H]1C)C[C@@H]1C[C@@H](C/C=C(\C)[C@@H](O[C@H]3C[C@H](OC)[C@@H](O[C@H]4C[C@H](OC)[C@@H](O)[C@H](C)O4)[C@H](C)O3)[C@@H](C)/C=C/C=C3\CO[C@@H]4[C@H](O)C(C)=C[C@@H](C(=O)O1)[C@]34O)O2.CO[C@H]1C[C@H](O[C@H]2[C@H](C)O[C@@H](O[C@@H]3/C(C)=C/C[C@@H]4C[C@@H](C[C@]5(C=C[C@H](C)[C@@H](C(C)C)O5)O4)OC(=O)[C@@H]4C=C(C)[C@@H](O)[C@H]5OC/C(=C\C=C\[C@@H]3C)[C@]54O)C[C@@H]2OC)O[C@@H](C)[C@@H]1O`, the “fold change of Tryptamine concentration” value is 0.906.

For `C=CCC1(CC(C)C)C(=O)NC(=O)NC1=O` [Butalbital], the “fold change of Tryptamine concentration” value is 1.

For the compound `NCC(CC(=O)O)c1ccc(Cl)cc1` (stereo not drawn) [Baclofen], the “fold change of Tryptamine concentration” value was 1.1.

Turning to `N#Cc1cc(Br)c(O)c(Br)c1`, the “fold change of Tryptamine concentration” value is 1.02.

In the case of `N#CC(CCc1ccc(Cl)cc1)(Cn1cncn1)c1ccccc1` (stereo not drawn), the “fold change of Tryptamine concentration” value was 1.04.

For the compound `CN(C)C(=O)Oc1ccc[n+](C)c1` [Pyridostigmine iodide], the “fold change of Tryptamine concentration” value was 1.01.

Regarding `CC(C)C[C@H](CN)CC(=O)O` [Pregabalin], the “fold change of Tryptamine concentration” value is 1.05.

Take `Clc1ccc(C(OCCN2CCCCC2)c2ccccc2)cc1` (stereo not drawn) [Cloperastine hydrochloride]: the “fold change of Tryptamine concentration” value is 0.88.

In the case of `O=[N+]([O-])c1ccc2ccc3cccc4ccc1c2c34` [1-Nitropyrene], the “fold change of Tryptamine concentration” value is 0.952.

As for `COCC(=O)N(c1c(C)cccc1C)C(C)C(=O)OC` (stereo not drawn), the “fold change of Tryptamine concentration” value is 0.983.

As to `CCCN1C[C@H](CSC)C[C@@H]2c3cccc4[nH]cc(c34)C[C@H]21` [Pergolide mesylate], the “fold change of Tryptamine concentration” value was 1.02.

In the case of `COc1cc(OC)nc(NC(=O)NS(=O)(=O)c2ncccc2C(=O)N(C)C)n1`, the “fold change of Tryptamine concentration” value was 1.01.

Turning to `CNC(C)(C)Cc1ccccc1` [Mephentermine hemisulfate], the “fold change of Tryptamine concentration” value was 1.24.

On to `CC1(C)C(C=C(Cl)Cl)C1C(=O)OC(C#N)c1ccc(F)c(Oc2ccccc2)c1` (mixture of isomers), for which the “fold change of Tryptamine concentration” value is 0.996.

For the compound `CCC1(CC)C(=O)C=CNC1=O` [Pyrithyldione], the “fold change of Tryptamine concentration” value is 1.02.

As for `COP(=S)(OC)Oc1nc(Cl)c(Cl)cc1Cl`, the “fold change of Tryptamine concentration” value is 0.898.

On to `Nc1nc(N)nc(NC2CC2)n1` [Cyromazine], for which the “fold change of Tryptamine concentration” value was 0.995.

As to `ClC1C(Cl)C(Cl)C(Cl)C(Cl)C1Cl` (stereo not drawn), the “fold change of Tryptamine concentration” value was 0.98.

`CCCN(CCC)C(=O)SCc1ccccc1`: the “fold change of Tryptamine concentration” value was 0.923.

`Cc1ccccc1[N+](=O)[O-]` [2-Nitrotoluene]: the “fold change of Tryptamine concentration” value is 0.981.
